For some of these results: Results with a measured potency or affinity are listed apart.

Common to all, as to set-up: scale not given: direction of the effect not stated beside the values
The target in assay [1] is Protein translocase subunit SecA (Escherichia coli (strain K12)) (UniProt P10408). Description: Assay to Identify E. coli SecA ATPase Inhibitors. It is filed as functional. Conditions: 30 µM.
Assay [2] addresses T1, Ubiquitin-activating enzyme e1, putative (Leishmania donovani (strain BPK282A1)) (UniProt E9BSI1).
T1 sequence (whole entry): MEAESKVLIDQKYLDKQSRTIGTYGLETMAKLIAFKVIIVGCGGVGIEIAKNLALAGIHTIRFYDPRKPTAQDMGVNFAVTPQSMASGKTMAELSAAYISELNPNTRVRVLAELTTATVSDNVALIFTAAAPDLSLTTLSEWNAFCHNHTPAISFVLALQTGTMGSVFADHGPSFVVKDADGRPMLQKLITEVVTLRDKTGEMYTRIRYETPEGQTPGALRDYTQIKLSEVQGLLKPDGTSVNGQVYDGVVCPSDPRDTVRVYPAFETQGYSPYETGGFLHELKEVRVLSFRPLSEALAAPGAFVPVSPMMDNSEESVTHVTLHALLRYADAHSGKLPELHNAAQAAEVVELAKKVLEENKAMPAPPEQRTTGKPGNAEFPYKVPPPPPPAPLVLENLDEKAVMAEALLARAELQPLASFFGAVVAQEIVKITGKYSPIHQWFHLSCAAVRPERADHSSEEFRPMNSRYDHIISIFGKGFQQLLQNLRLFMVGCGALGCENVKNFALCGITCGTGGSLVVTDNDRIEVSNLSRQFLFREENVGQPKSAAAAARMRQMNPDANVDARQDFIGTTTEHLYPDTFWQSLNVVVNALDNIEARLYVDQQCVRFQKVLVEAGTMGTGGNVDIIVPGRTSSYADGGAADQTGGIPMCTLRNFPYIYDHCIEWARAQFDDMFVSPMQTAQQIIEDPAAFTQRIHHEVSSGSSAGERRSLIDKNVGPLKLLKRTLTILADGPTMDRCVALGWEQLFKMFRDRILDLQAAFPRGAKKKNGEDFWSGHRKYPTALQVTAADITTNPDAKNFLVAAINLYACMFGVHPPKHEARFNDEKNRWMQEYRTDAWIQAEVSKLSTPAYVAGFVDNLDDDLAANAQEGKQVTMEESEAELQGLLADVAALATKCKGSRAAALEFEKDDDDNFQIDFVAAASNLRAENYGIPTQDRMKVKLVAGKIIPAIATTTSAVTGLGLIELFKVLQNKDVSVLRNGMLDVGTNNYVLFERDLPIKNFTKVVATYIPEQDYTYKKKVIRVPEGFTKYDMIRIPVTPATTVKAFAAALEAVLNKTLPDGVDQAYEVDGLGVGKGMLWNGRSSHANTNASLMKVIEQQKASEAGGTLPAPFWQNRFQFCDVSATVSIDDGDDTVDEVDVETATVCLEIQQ
Description: Leishmania donovani Ubiquitin Activating Enzyme (LdE1). It is filed as functional. Conditions: 30 µM.

For assay [3], the target named is AMP-activated protein kinase, AMPK (Homo sapiens) (UniProt P54646+O43741+P54619+Q9UGJ0+Q9Y478+Q13131+Q9UGI9). Nature of the assay: AMP-dependent Kinase enzyme assay. An in vitro enzyme assay that detects ADP turnover that is directly proportional to AMPK activity. This uses naive AMPK that is activated during the assay with MK-8722. It is filed as functional. Conditions: 30 µM.

The target in assay [4] is Sialic acid-binding Ig-like lectin 9 (Homo sapiens) (UniProt Q9Y336). Description: Hs-Siglec9 ALPHAscreen SOP 20170721. Conditions: 10 µM. (In general: Alpha assays give light when donor and acceptor beads are brought close together.)
In assay [5] the test system is Trypanosoma cruzi. Description: Trypanosoma cruzi phosphomannomutase and mannose-1-phosphate guanylyltransferase assay. It is filed as functional. Conditions: 10 µM.
The target of assay [6] is T2, Arginase-2, mitochondrial (Homo sapiens) (UniProt P78540).
T2 sequence (whole entry): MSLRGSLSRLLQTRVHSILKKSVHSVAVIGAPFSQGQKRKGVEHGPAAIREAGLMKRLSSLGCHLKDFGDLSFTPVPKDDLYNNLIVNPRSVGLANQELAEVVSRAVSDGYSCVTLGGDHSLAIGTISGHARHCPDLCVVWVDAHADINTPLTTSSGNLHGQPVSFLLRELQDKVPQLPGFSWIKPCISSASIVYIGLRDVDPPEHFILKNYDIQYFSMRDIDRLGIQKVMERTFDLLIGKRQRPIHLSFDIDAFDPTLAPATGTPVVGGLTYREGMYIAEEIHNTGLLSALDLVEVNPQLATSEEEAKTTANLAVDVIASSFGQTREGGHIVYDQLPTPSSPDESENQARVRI
Nature of the assay: in vitro enzyme assay to detect the production of urea directly proportional to the activity of Arginase II. Further: in the data most compounds retested in dose-response had high values. It is filed as functional. Conditions: 33.3 µM.

Assay [7] concerns the target T3, Proteasome subunit beta (Trypanosoma cruzi) (UniProt O96673).
T3 sequence (whole entry): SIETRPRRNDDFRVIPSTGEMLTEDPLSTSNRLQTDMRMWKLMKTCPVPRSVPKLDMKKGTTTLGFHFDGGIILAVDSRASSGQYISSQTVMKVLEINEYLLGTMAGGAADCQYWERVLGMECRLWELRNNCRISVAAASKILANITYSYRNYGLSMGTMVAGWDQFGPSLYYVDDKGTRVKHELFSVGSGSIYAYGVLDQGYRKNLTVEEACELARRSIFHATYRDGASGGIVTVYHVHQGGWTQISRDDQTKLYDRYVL
Nature of the assay: Trypanosoma cruzi proteasome chymotrypsin-like activity (TcProtChymo) assay. Further: in the data most compounds retested in dose-response had high values. Conditions: 9.37 µM. It is filed as functional.

For assay [8], the species on record is Homo sapiens. Nature of the assay: To identify inhibition of the IFN signalling (Jak-Stat) pathway via expression of an eGFP reporter gene under the control of an IFN-stimulated response element (ISRE) containing MxA promoter. Conditions: 30 µM. It is filed as functional. On the technique in general: In a reporter assay the amount or activity of a reporter protein is the signal.

Assay [9] addresses T4, Tyrosyl-tRNA synthetase, putative (Trypanosoma cruzi (strain CL Brener)) (UniProt Q4DSP6).
T4 sequence (whole entry): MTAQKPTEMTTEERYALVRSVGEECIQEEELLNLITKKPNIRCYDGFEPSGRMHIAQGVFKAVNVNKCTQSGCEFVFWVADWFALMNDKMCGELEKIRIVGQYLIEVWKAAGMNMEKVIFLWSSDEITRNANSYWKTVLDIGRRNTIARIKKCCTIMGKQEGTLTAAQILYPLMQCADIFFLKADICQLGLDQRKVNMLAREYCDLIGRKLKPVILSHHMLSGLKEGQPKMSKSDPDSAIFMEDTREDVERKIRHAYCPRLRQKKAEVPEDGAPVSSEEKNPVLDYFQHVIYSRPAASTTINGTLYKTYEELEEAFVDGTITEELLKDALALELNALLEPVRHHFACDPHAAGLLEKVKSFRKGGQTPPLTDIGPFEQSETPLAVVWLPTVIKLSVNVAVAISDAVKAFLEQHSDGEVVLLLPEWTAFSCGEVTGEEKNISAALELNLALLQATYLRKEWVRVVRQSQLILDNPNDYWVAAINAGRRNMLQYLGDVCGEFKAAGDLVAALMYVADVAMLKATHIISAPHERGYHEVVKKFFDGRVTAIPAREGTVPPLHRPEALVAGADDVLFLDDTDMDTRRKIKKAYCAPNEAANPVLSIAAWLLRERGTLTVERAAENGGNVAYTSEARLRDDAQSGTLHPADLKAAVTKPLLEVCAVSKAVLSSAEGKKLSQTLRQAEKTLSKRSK
Description: Trypanosoma cruzi tyrosyl tRNA synthetase (TcYRS) _High Tyrosine SOP. Further: in the data most compounds retested in dose-response had high values. Conditions: 30 µM. It is filed as functional.

Assay [10] addresses T4, Tyrosyl-tRNA synthetase, putative (Trypanosoma cruzi (strain CL Brener)). Nature of the assay: Trypanosoma cruzi tyrosyl tRNA synthetase (TcYRS) SOP. It is filed as functional. Conditions: 30 µM.
The target of assay [11] is Chromo domain-containing protein 1 (Saccharomyces cerevisiae (strain ATCC 204508 / S288c) (Baker's yeast)) (UniProt P32657). Nature of the assay: ScCHD-1 Enzyme Inhibition Assay. Further: in the data most compounds retested in dose-response had high values. It is filed as functional. Conditions: 30 µM.
Chain of Chromo domain-containing protein 1 (Saccharomyces cerevisiae (strain ATCC 204508 / S288c) (Baker's yeast)) (P32657 whole entry, the tested form may be a part): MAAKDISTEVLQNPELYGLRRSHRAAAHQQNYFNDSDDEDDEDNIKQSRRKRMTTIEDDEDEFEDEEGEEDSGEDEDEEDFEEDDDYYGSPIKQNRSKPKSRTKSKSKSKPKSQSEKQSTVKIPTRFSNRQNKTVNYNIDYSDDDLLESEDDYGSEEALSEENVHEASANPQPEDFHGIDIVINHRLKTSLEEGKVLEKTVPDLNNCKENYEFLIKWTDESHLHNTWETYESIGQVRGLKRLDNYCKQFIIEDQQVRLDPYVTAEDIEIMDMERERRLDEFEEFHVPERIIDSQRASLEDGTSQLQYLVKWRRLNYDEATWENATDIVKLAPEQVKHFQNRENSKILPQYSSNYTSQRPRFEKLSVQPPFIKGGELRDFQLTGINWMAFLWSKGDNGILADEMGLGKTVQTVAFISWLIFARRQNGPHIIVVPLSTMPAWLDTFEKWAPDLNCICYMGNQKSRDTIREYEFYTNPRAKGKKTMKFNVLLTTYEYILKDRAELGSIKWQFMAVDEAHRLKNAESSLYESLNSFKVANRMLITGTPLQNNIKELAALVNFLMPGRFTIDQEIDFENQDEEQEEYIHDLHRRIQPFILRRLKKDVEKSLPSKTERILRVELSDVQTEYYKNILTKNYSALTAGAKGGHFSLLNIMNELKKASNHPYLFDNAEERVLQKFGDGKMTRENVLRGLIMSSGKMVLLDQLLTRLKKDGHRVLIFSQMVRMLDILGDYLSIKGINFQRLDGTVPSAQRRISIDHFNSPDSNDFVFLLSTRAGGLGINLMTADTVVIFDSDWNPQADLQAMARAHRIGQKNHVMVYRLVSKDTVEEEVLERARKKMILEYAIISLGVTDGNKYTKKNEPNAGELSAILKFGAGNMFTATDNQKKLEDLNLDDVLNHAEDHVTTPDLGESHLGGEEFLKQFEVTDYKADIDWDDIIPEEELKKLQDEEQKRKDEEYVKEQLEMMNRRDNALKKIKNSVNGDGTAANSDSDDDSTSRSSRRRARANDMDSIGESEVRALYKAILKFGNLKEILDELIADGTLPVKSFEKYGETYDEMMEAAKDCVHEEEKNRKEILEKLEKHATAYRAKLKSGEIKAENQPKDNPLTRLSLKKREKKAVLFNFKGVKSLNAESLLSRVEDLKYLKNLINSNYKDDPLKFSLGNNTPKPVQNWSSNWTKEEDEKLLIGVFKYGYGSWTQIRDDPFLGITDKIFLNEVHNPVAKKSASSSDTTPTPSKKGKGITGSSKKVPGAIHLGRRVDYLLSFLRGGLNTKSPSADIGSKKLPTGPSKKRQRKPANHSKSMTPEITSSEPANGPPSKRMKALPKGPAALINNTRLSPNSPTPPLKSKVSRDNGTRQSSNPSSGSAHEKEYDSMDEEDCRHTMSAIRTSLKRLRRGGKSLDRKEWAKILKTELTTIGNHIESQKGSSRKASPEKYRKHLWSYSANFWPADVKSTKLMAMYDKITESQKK

Chain of Sialic acid-binding Ig-like lectin 9 (Homo sapiens) (Q9Y336 whole entry): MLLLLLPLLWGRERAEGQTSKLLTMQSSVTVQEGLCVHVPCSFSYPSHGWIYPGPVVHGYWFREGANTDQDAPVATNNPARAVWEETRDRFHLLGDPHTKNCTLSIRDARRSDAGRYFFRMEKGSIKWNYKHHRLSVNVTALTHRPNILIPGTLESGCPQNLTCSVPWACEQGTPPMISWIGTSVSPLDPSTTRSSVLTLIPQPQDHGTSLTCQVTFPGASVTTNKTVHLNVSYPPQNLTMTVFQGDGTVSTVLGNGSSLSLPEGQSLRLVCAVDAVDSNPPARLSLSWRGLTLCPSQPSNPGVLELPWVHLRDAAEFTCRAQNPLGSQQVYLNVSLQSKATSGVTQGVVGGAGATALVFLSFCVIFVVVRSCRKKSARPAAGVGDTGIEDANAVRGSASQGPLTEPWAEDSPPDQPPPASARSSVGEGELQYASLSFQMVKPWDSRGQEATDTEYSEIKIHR
Chain of Protein translocase subunit SecA (Escherichia coli (strain K12)) (P10408 whole entry): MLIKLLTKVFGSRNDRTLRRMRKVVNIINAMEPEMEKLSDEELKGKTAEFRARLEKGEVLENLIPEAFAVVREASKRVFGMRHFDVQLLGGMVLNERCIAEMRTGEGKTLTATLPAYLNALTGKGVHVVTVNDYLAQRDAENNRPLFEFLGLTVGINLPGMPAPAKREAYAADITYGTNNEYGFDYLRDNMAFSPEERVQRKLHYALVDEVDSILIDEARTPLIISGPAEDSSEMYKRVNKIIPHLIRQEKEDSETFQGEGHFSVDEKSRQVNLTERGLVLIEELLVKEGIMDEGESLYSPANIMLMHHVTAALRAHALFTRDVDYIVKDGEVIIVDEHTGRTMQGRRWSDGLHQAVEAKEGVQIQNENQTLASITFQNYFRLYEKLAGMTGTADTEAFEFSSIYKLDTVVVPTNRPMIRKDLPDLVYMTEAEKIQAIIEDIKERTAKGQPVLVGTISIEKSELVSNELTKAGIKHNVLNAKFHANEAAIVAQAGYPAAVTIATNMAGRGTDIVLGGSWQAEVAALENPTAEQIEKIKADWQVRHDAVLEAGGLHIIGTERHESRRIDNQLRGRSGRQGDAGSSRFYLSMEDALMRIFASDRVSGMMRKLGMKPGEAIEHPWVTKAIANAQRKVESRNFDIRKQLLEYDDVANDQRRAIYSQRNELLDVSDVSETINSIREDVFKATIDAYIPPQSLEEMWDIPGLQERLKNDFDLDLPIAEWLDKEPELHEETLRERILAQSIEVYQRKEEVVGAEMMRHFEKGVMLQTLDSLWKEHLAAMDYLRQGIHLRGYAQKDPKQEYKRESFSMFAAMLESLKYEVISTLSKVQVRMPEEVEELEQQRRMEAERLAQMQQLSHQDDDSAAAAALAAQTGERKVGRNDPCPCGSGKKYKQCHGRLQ

Consider `CCC(=O)N1CCc2[nH]cnc2C12CCN(C(=O)c1snnc1C)CC2`, for which the Percent Effect in assay [1] is -0.279%; in [2] it was 5.33%; in assay [3], -6.44%; in assay [4], 8.1%; in assay [5], 0.876%; in assay [6], 10.9%. In addition, the Percent Effect in [7] was 13.8%; in assay [8] it was 23.3%; in [9] it was 0.546%; in assay [10], 13.6%; in assay [11], -1.51%.

Take `COc1ccccc1CC(=O)N1CCC(NCc2c[nH]nc2C)CC1`: the Percent Effect in assay [1] is -1.53%; in [2], 13.5%; in [3], -1.94%; in [4], -8.2%; in assay [5], -1.02%; in assay [6], 0.924%. Further, the Percent Effect in assay [7] was 3.95%; in assay [8] it was 2.04%; in [9], 7.92%; in assay [10], 23.2%; in assay [11], -6.91%.

For `CCN1CC2(CC1=O)CN(C(C)=O)CCN(C(=O)c1ccco1)C2` (stereo unspecified), the Percent Effect was -1.61% in assay [1]; 5.48% in assay [2]; -6.62% in assay [3]; 5.12% in assay [4]; -0.595% in [5]; -4.79% in [6]. The Percent Effect in [7] is 5.05%; in assay [8], 4.81%; in assay [9], 1.04%; in [10], 3.7%; in assay [11] it was -1.88%.

Consider `COc1ccc(-c2nc(CN3CCN(CCO)CC3)co2)cc1`, for which the Percent Effect was -2.39% in assay [1]; 20.8% in assay [2]; -11.9% in assay [3]; -1.67% in [4]; 8.8% in [5]; 4.98% in assay [6]. The Percent Effect in assay [7] is 15.2%; in assay [8], 29%; in [9] it was 5.83%; in [10], 24.4%; in assay [11] it was -9.19%.

Consider `CN(C(=O)NCCCN1CCCC1)C1CCN(c2ccccc2)C1=O` (stereo unspecified), for which the Percent Effect in assay [1] was 5.28%; in [2] it was 15.8%; in [3] it was 2.15%; in [4] it was -4.7%; in assay [5] it was -7.71%; in assay [6] it was 0.766%. The Percent Effect in assay [7] is 20.9%; in [8], 24.5%; in assay [9], 4.41%; in assay [10] it was 12.2%; in assay [11], -10.3%.

Regarding `OCCN1CCOC2(CCCN(c3cccc(F)c3)C2)C1` (stereo unspecified), the Percent Effect in [1] was -3.44%; in assay [2] it was 13.3%; in assay [3], 5.94%; in [4] it was -3.82%; in assay [5], 0.394%; in assay [6], 0.233%. Further, the Percent Effect is 8.55% in [7]; 3.49% in assay [8]; 10.6% in assay [9]; 24.4% in [10]; -6.84% in [11].

As for `COCCNS(=O)(=O)c1ccc2c(c1)CCN(C(=O)c1cncn1C)C2`, the Percent Effect in assay [1] was -1.62%; in assay [2], 6.94%; in assay [3] it was -17.1%; in assay [4], 2.73%; in assay [5], -1.46%; in [6] it was 6.62%. The Percent Effect in [7] is 22.1%; in assay [8], 6.15%; in [9], 7.37%; in assay [10], 10.3%; in assay [11] it was -2.12%.

In the case of `N#CC(Sc1nnnn1C1CCOCC1)C1CCCCC1` (stereo unspecified), the Percent Effect in assay [1] was -4.28%; in [2] it was 2.67%; in assay [3], 0.0297%; in assay [4], 9.31%; in assay [5] it was -5.55%; in assay [6], 0.521%. The Percent Effect was 7.32% in assay [7]; -0.799% in [8]; 3.83% in [9]; 6.17% in [10]; -4.6% in assay [11].

Turning to `CC(C)OCCCNC(=O)c1ccc(-c2ccco2)[nH]c1=O`, the Percent Effect was -4.6% in assay [1]; 10.8% in assay [2]; 60.2% in assay [3]; -6.26% in [4]; -7.83% in assay [5]; -1.6% in [6]. For the same compound, the Percent Effect is 10.1% in [7]; 12.9% in [8]; 6.4% in [9]; 11.1% in assay [10]; -5.48% in [11].

Consider `CCc1ccc(CNC(=O)N2CCN(Cc3cc(C)no3)CC2)s1`, for which the Percent Effect was -3.56% in assay [1]; 15.8% in [2]; 7.06% in [3]; -6.42% in [4]; -9.24% in [5]; -1.08% in assay [6]. Besides, the Percent Effect in [7] was 17.2%; in assay [8] it was 13.6%; in assay [9], 2.46%; in assay [10], 6.17%; in [11], -7.04%.

As to `CCc1ncc2c(n1)CN(C(=O)COC)C2`, the Percent Effect in assay [1] was -3.52%; in assay [2], 8.22%; in assay [3], -3.13%; in [4], -3.99%; in [5], 2.55%; in assay [6], 1.36%. In addition, the Percent Effect was 12.1% in assay [7]; 8.48% in [8]; 9.68% in assay [9]; 22.5% in [10]; -4.35% in assay [11].

(Values after ChEMBL document CHEMBL3988442, “University of Dundee, Small-Polar-MMV Screening Library” (2021).)
